Data as given in PubChem BioAssay (NCI).
Compounds without any hit were thinned out: in the full panel of roughly 79,000, 15% have a hit. Unmarked numbers belong to inactive results. Active and inactive are the calls of the source. Rule as the data show it: active = growth inhibition above about 70%; inactive = the rest.

Legend:
[1] = NCI Yeast Anticancer Drug Screen. Data for the rad50 strain (AID 155);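 also: 0% = growth of vehicle-only cultures of the same strain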; settings: S. cerevisiae rad50 strain growth inhibition; at 50.0 µM; stronger effect = higher value
Method in brief: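 Readout: growth inhibition relative to vehicle-treated cultures. Compound exposure was carried out in a genetically defined yeast strain deficient in DNA damage repair.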

[2] = NCI Yeast Anticancer Drug Screen. Data for the mec2-1 strain (AID 157); settings: S. cerevisiae mec2-1 strain, at 50.0 µM, stronger effect = higher value
Method in brief: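 Growth inhibition is read against vehicle-treated controls after compound exposure of the mec2-1 yeast strain, which is defective in DNA damage repair or cell cycle control.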

[3] = NCI Yeast Anticancer Drug Screen. Data for the sgs1 mgt1 strain (AID 161);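 also: 0% = growth of cultures given vehicle only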; settings: S. cerevisiae sgs1 mgt1 strain, at 50.0 µM, stronger effect = higher value
Method in brief: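 This yeast growth screen uses a strain with defined DNA-repair lesions; compound-treated growth is compared with vehicle-treated growth.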

[4] = NCI Yeast Anticancer Drug Screen. Data for the cln2 rad14 strain (AID 165);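 also: 0% = growth equal to vehicle treated cultures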; settings: S. cerevisiae cln2 rad14 strain, at 50.0 µM, stronger effect = higher value
Method in brief: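 Growth inhibition, relative to vehicle-treated controls, is the read-out. The test organism is a yeast strain with defined genetic alterations, cln2 rad14.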

[5] = NCI Yeast Anticancer Drug Screen. Data for the bub3 strain (AID 167); settings: S. cerevisiae bub3 mutant strain, at 50.0 µM, stronger effect = higher value
Method in brief: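 Readout: yeast growth inhibition, expressed relative to vehicle-only wells. The test organism is a mutant strain from a panel with lesions in DNA repair or checkpoint genes.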

[6] = NCI Yeast Anticancer Drug Screen. Data for the mlh1 rad18 strain (AID 175); settings: S. cerevisiae mlh1 rad18 strain growth inhibition; at 50.0 µM; stronger effect = higher value
Method in brief: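 Cells of a genetically altered yeast strain, deficient in DNA damage repair, were treated with compound. Their growth was then compared with that of vehicle-treated cultures to give inhibition.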

| Structure (SMILES) | growth inhibition [1] | growth inhibition [2] | growth inhibition [3] | growth inhibition [4] | growth inhibition [5] | growth inhibition [6] |
| --- | --- | --- | --- | --- | --- | --- |
| COC1=CC(=O)C(CCC(C)=O)=CC1=O | -41.3% | -29.6% | -9.55% | -16.4% | 15.2% | -4.3% |
| COC(=O)c1ccc(OC(=O)Nc2ccc(C)cc2)cc1 | -7.15% | -9.6% | -8.45% | -9.4% | 13.6% | -6.6% |
| Cc1ncc(CO)c(/C=N/NC(=O)c2ccncc2)c1O | 14.3% | 9.4% | 11.7% | -35.5% | 15.8% | 17.6% |
| C=CCOC(=O)C(CC=C)C(C)=O (stereo not given) | 3.3% | -21.9% | -17.1% | -5.05% | -19.8% | -11.4% |
| CCCCS/C=C\C(=O)OCC | 18.9% | -22.8% | -8.5% | -44% | 0.15% | -15.4% |
| COc1ccn(C2OCCC(OC(C)=O)C2O)c(=O)n1 (stereo not given) | -19.8% | -24.1% | 6.25% | -22.9% | 0.4% | 11.7% |
| COc1ccc(CNc2cnc3ccc(N)cc3n2)cc1OC | -36.9% | -55.1% | -40.2% | 5.55% | -25% | -30.9% |
| CC1=C(C(=O)NCc2ccccc2)C(c2ccc(Cl)c(Cl)c2)C(C(=O)NCc2ccccc2)=C(C)N1 | -10.9% | 12.2% | -21.1% | 21.2% | -12.4% | -18.9% |
| CCN(CC)CCCN1CCc2c([nH]c3ccccc23)C1c1cccnc1 (stereo not given) | -4.2% | -18.4% | -0.3% | 5.9% | -18.1% | -17.4% |
| Cc1nc(C)c(N2CCN(C(=O)O)CC2)c(=O)[nH]1 | -23.6% | -10.9% | -16% | 9.85% | 5.15% | -58.4% |
| Cc1ccc(S(=O)(=O)N2CCSCCSCCSCCN(S(=O)(=O)c3ccc(C)cc3)CC2)cc1 | 7.05% | -0.8% | 4.25% | 15.6% | -4.1% | 23.1% |
| O=[N+]([O-])c1c(O)c2nonc2c2nn(-c3ccccc3)nc12 | 1.7% | 15% | 55.4% | 25.8% | -15.7% | -15.4% |
| COc1cc(C(O)C(=O)c2cnc3cc([N+](=O)[O-])ccc3n2)ccc1O (stereo not given) | 24.8% | 11.3% | -10.8% | 2.15% | -19% | -1.95% |
| O=C1CSc2nc3ccc(Br)cc3c(=O)n21 | 16% | 9.1% | 11.2% | -19.4% | 18.6% | 20.9% |
| CC(=O)O[C@H]1[C@@H]2[C@@H]3[C@@H](C[C@H]1C)[C@@H](C)CO[C@@]1(C)CC/C=C(/C)C[C@@H]2O[C@@H]31 | -3.9% | -1.75% | 0.15% | -19.1% | -12.8% | -8.95% |
| O=S(=O)(/C=C/S(=O)(=O)c1ccccc1)c1ccccc1 | 98.4% (active) | 98.8% (active) | 98.8% (active) | 97.9% (active) | 98.5% (active) | 98.2% (active) |
| O=c1[nH]c2c(Cl)cc(Cl)c(Cl)c2c2ccccc12 | -0.45% | 7.65% | 1.5% | -18.4% | 21.1% | 4.85% |
| CC(C)=CC(=O)OC1C2C(C)=CC(=O)C(O)C2(C)C2C3(O)OCC24C(CC(=O)OC14)C(C)C3O (stereo not given) | 91.6% (active) | 92.4% (active) | 91.5% (active) | 91% (active) | 90.8% (active) | 91.2% (active) |
| CCc1ccc(C(C)=O)cc1 | 7.05% | 41.5% | 34.8% | 3.5% | -9.7% | 52.6% |
| CC(=O)NS(=O)(=O)c1ccc(NC(=O)COC(=O)c2cccc3c(=O)c4ccccc4[nH]c23)cc1 | -33.1% | 5% | -48.6% | 7.1% | -28.6% | -23.6% |

| Structure (SMILES) | growth inhibition [1] | growth inhibition [2] | growth inhibition [3] | growth inhibition [4] | growth inhibition [5] | growth inhibition [6] |
| --- | --- | --- | --- | --- | --- | --- |
| O=C1CCC(c2nc3ccccc3[nH]2)N1Cc1cccs1 (stereo not given) | -29.4% | -37.1% | -10.2% | -21.9% | -6.85% | -8.55% |
| CN1CCC(C(=O)NNc2ccccc2)CC1 | -12.1% | -13.2% | -3.75% | 7.3% | 0.1% | 4.7% |
| COC(=O)CC(NC(=O)C(Cc1ccccc1)NC(=O)OCc1ccccc1)C(=O)O (stereo not given) | 31.5% | 9.15% | 18.2% | 11.7% | 2.1% | 23.1% |
| COc1cc([C@H]2c3[nH]c4ccccc4c3C[C@H]3COC(=O)N32)cc(OC)c1O | 56.5% | 9.85% | 25% | 12.1% | 18.9% | 51.9% |
| N#Cc1ccccc1-c1ccccc1/C=C/C(=O)O | -20.4% | -5.9% | -9.5% | 11.8% | -8% | 12.4% |
| CCCCOc1ccc(Nc2c(C(=O)OCC)cnc3cc4c(cc23)OCO4)cc1 | -3.3% | -9% | -0.25% | 8.2% | -3.45% | -9.4% |
| CCn1c(=NC(=O)c2ccccc2O)sc2ccccc21 | 16.5% | 4% | 2.15% | 17.9% | -5.7% | -3.05% |
| O=C(Nc1ccc(Cl)cc1)Nc1nnc(-c2ccccc2Br)o1 | 15.6% | 18.6% | 19.2% | -15.4% | -22.6% | 8.3% |
| COC(=O)C(CC(=O)c1cc2c(cc1I)OCO2)Cc1cc(OC)c(OC)c(OC)c1I (stereo not given) | -22.9% | -28.8% | -29.8% | -1.65% | -2.45% | -24.9% |
| BrCC(Br)c1ccc(C(Br)CBr)cc1 (stereo not given) | 7.65% | -21.6% | 25.1% | 14.7% | 1.5% | 12.1% |
| Nc1nc(SCc2ccccc2)c2ncn(Cc3ccccc3)c2n1 | 5.75% | -7.55% | -15.1% | 10.5% | -2.9% | 9.55% |
| CCOC(=O)c1sc(C(=O)OCC)c2c1-c1cccc3cccc-2c13 | -35.6% | 13.1% | 4.35% | -48% | 15.1% | -9.95% |
| CCN(CC)CCN1C(=O)c2cccc3c(N)c(OC)cc(c23)C1=O | 47.5% | -27.8% | -20.8% | -11.9% | -24.2% | -48.3% |
| CCN(CC)CCN1C(=O)C(=O)N(c2cccc3ccccc23)C1=O | -26.9% | -15.7% | -14.9% | -14.2% | -31.9% | -10.2% |
| Nc1nc(N)c2c(Cl)c(CNc3ccc(C(=O)NC(CC(=O)O)CC(=O)O)cc3)ccc2n1 | 19% | 9.65% | 22.2% | -1.35% | -4.05% | 14.4% |
| CC(C)[O-].CC(C)[O-].O=c1cccccc1[O-].O=c1cccccc1[O-].[Ti+4] | -13.2% | 0.9% | 14.2% | 10.8% | -1.5% | 22.4% |
| C=C(C)C(=O)OCCn1c(=O)c2c(ncn2C)n(C)c1=O | -7.25% | -18.8% | -12.8% | -3.1% | -14.5% | 5.55% |
| CCn1c2ccc(C=O)cc2c2cc([N+](=O)[O-])ccc21 | 6.25% | -2.1% | 7.2% | -0.05% | -4.7% | 15.1% |
| ClCc1c(Cl)c(Cl)c(CCl)c(Cl)c1Cl | 2.75% | -10.9% | 3.1% | 20.6% | 12.6% | -10.1% |
| O=C(C[n+]1csc2ccccc21)c1ccc(-c2ccccc2)cc1 | 18.1% | 9.8% | -11.9% | -3.05% | 11.6% | 4.85% |
